This is a sample that favours compounds with a hit; in the whole collection about 19% have one here.
TDP1 cell noCPT: qHTS for Inhibitors of human tyrosyl-DNA phosphodiesterase 1 (TDP1): qHTS in cells in absence of CPT; DT40 Tdp1-/- hTDP1 cells, no CPT, ATP luminescence, 48 h; Potency, µM (titrated, usually from 46.2 µM), for inactives: top-dose activity change, negative = growth inhibition, actives largely listed as inhibitors; 15% of 420,000 active; note: potency is the fitted concentration of half-maximal effect; nearly all actives have a fitted effect of over 55% in size
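Luminescent ATP content (CellTiter-Glo) served as the growth readout. Knockout chicken DT40 cells expressing human TDP1 were exposed to compounds without camptothecin for a minimum 48 hr at 37 °C.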
IL-1B inflam inh: inflammasome signaling inhibition, IL-1 beta readout; THP-1 LPS/ATP IL-1B secretion, AlphaLISA, 16 h; stronger effect = lower value; 4.7% of 360,000 active; activity change, % at 57.5 µM; in the data active = activity change below about -50%; inconclusive = mostly about -30% to -49%
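Secreted IL-1B measured by AlphaLISA bead assay after 16 h compound exposure of THP-1 cells; compounds (final up to 57.5 uM) added 1 h before LPS (250 ng/mL) and ATP (1.25 mM) stimulation; lower signal means less secretion.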
TDP1 cell CPT: DT40-hTDP1 cell growth loss with CPT; chicken DT40 Tdp1-/-;hTDP1 cells + 20 nM CPT, ATP luminescence, 48 h; Potency, µM (series often up to 46.2 µM), for inactives: at the top dose activity change, negative = growth inhibition, most hits filed as inhibitors; 12% of 420,000 active; note: potency is the fitted concentration of half-maximal effect; nearly all actives have a fitted effect of over 55% in size
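Cell growth measured by CellTiter-Glo luminescence after a minimum 48 h, 37 C compound exposure with 20 nM CPT in Tdp1-knockout DT40 cells stably expressing hTDP1, seeded 400/well; qHTS titration format.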
HT1080 IDH1KD tx: kills HT-1080 cells with IDH1 knockdown | Potency, µM (titrated, usually from 46.1 µM), for inactives: top-dose activity, negative = toxicity, most hits filed as cytotoxic | HT-1080 IDH1 knockdown viability, ATP luminescence, 48 h | 2% of 360,000 active;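 note: potency is the fitted concentration of half-maximal effect; 0% = DMSO wells and -100% = cell-free medium wells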
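CellTiter-Glo luminescence after 48 h compound exposure at 37 degrees C of IDH1-knockdown HT-1080 cells in 5% FBS RPMI. %Activity scaled between DMSO wells and cell-free media wells, with curves fitted and assigned curve classes.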
HT1080NT lethal: kills 2HG-producing HT-1080-NT fibrosarcoma cells. HT-1080-NT fibrosarcoma viability, CellTiter-Glo ATP luminescence, 48 h. Potency, µM (highest dose often 46.1 µM), without a hit: at the highest dose activity, negative = less viability, most hits filed as cytotoxic. 1.6% of 360,000 active. AID 686970;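 note: NT is the 2HG producing partner of a matched IDH1 knockdown line; potency is the fitted concentration of half-maximal effect; 0% = DMSO-treated cells and -100% = media-only wells without cells; nearly all actives have a fitted effect of over 55% in size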
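A 48-hour cytotoxicity screen used HT-1080-NT cells plated 2 hours before compound delivery. ATP-based CellTiter-Glo luminescence measured viability, normalized to DMSO and no-cell controls.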
ELG1 DNA repair: ELG1-dependent DNA repair inhibition | HEK293T ELG1-luciferase reporter, luminescence, 16 h; DNA damage induced by 5-fluorouridine | Potency, µM (series often up to 46.1 µM), for inactives: at the highest dose activity change, negative = inhibition, hits mostly inhibitors | 2.3% of 330,000 active | AID 504467; note: potency is the fitted concentration of half-maximal effect; nearly all actives have a fitted effect of over 55% in size
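Quantitative HTS, concentration-response format. 2,000 cells/well co-treated with 5-fluorouridine and compound, 16 hr in 5% CO2 at 37 °C; ONE-Glo luminescence read after 30 min.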
Numbers without * were called inactive; ? = inconclusive; nt = not tested or not shown; [ ] = another dose, or the depositor's remark. Unless noted, calls come from the whole dose curve; as a rule, active = well fitted curve in the direction sought with a large enough effect; inconclusive = small, poorly fitted or top-dose-only effect, or another doubt; inactive = no such curve, though single readings can be large; an effect the other way counts as inactive or inconclusive. Unless noted, % is set by controls: 0 for no effect and ±100 for the full control effect.

SMILES	TDP1 cell noCPT	IL-1B inflam inh	TDP1 cell CPT	HT1080 IDH1KD tx	HT1080NT lethal	ELG1 DNA repair
CCCCCCCCN1C(=O)[C@H](CC(=O)NCc2cccc(C(F)(F)F)c2)C[C@@]2(C(=O)OCC)CCC=C12	13µM*	-23	?	?	?	nt
COc1ccc(N2CCN(Cc3cc(=O)oc4c3ccc3ccccc34)CC2)cc1	nt	nt	nt	nt	nt	-2%
Cc1ccc(NCc2nc3ccccc3n2CCOc2ccccc2)cc1	18µM*	-96*	?	6%	8%	?
O=C(NNC(=S)NC(=O)c1ccccc1[N+](=O)[O-])c1ccc(Cl)cc1Cl	?	21	?	-7%	-18%	-27%
CN(C)c1ccc(CNC(=O)CCn2c(=O)c3cccn3c3ccc(F)cc32)cc1	-15%	nt	-5%	nt	nt	nt
COc1cc(NC(=O)CSc2nnc3ccccn23)cc(OC)c1OC	-11%	29	8%	0%	10%	nt
O=C(C=P(c1ccccc1)(c1ccccc1)c1ccccc1)c1ccccc1-c1ccccc1C(=O)C=P(c1ccccc1)(c1ccccc1)c1ccccc1	0.58µM*	?	0.73µM*	7.3µM*	13µM*	nt
CC(C)CN1C(=O)C(=O)N(CC(=O)NCCCc2ccccc2)C1=O	-18%	13	-14%	7%	-7%	nt
COc1ccccc1NC(=O)c1ccc(C)c(S(=O)(=O)N2CCCCC2)c1	26µM*	-19	?	?	-8%	?
O=C1N/C(=C/c2ccsc2)C(=O)N1c1ccccc1	13%	-54*	-1%	12%	25%	?
COc1ccc(CCC(C)NCCc2ccc(Cl)cc2Cl)cc1 (stereo unspecified)	23µM*	-51*	?	?	?	0%
CCOc1ccc(C(=O)C(C)OC(=O)C2CCN(c3ccc(C(F)(F)F)cn3)CC2)cc1 (stereo unspecified)	23µM*	25	16µM*	-11%	-14%	-17%
COc1cccc(C#CC2=CC(=O)CC(C)(C)C2)c1	2.9µM*	nt	5.8µM*	?	-28%	nt
Cc1ccc(Nc2cc(C)nc3nc(Cc4ccc(Cl)cc4)nn23)cc1	15µM*	nt	18µM*	nt	nt	nt
CC(C)(C)OC(=O)NCCc1onc(-c2ccccc2F)c1C(=O)O	4%	-11	-18%	-5%	-4%	nt
O=C(NNc1ccccn1)C(c1ccccc1)c1ccccc1	12%	0	9%	5%	6%	-6%
Cc1ccc(S(=O)(=O)N2C[C@@H]3[C@H]4CC[C@H](C4)[C@@H]3[C@@H](C)[C@@H]2c2cn(Cc3ccccc3)c3ncccc23)cc1	21µM*	-18	23µM*	-4%	0%	?
CC(=O)NCCNc1ccnc(-c2ccccc2C)n1	17%	nt	-3%	nt	nt	nt
CCN(CC(=O)Nc1ccccc1OC)C(=O)CN1C(=O)NC(C)(c2ccccc2)C1=O (stereo unspecified)	2%	-11	-11%	-7%	9%	0%

Compound activity as filed in PubChem.
